# AmpC inh no detg: AmpC beta-lactamase inhibition without detergent | Potency, µM (top dose mostly 57.1 µM), for inactives: at the highest dose activity change, negative = inhibition, most hits filed as inhibitors | P00811 | 330,000 tested, 0.52% active | AmpC nitrocefin hydrolysis, absorbance 480 nm, 0.0001% Triton | AID 485341;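 further: plate controls were no compound for no effect and no enzyme for full effect; nearly all actives have a fitted effect of over 20% in size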
# Target sequence (P00811 whole entry, looked up): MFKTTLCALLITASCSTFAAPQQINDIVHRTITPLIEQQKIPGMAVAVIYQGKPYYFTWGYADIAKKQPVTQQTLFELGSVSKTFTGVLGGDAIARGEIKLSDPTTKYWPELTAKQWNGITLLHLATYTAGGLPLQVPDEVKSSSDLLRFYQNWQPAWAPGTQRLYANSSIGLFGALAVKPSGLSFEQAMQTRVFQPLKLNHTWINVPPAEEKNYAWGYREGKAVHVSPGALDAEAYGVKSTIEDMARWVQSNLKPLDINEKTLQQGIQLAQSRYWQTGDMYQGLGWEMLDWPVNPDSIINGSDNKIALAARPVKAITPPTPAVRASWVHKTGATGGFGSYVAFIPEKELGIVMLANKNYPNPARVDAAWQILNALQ
#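 AmpC (5.3 nM in the dispensed reagent) in 20 mM phosphate pH 7.0 with 0.01% (detergent screen) or 0.0001% Triton X-100 was preincubated with compounds for 15 min at room temperature. Nitrocefin was then added from an 800 uM solution, and hydrolysis was followed at 480 nm.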
# AmpC detergent: AmpC beta-lactamase inhibition with detergent present. P00811. AmpC hydrolysis of nitrocefin, absorbance 480 nm, 0.01% Triton. Potency, µM (top dose mostly 114 µM), for inactives: top-dose activity change, negative = inhibition, hits mostly inhibitors. 370,000 tested, 0.041% active;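 further: 0% = no-compound wells and -100% = no-enzyme wells; nearly all actives have a fitted effect of over 25% in size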
#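 20 mM phosphate pH 7.0 + 0.01% (detergent screen) or 0.0001% Triton X-100; 5.3 nM AmpC reagent; cpd preinc 15 min RT; nitrocefin (800 uM stock) to start; A480 q20 s × 4 min; Activity was normalised to no-enzyme and no-compound control wells.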
# Giardia FBPA inh: blocks Giardia fructose-bisphosphate aldolase activity | A8B2U2 | purified Giardia FBPA | Potency, µM (titrated, usually from 59.6 µM), for the others: top-dose activity, negative = inhibition, most hits filed as inhibitors | 290,000 tested, 0.71% active | AID 2451; further: nearly all actives have a fitted effect of over 55% in size
# Target sequence (A8B2U2 whole entry, looked up): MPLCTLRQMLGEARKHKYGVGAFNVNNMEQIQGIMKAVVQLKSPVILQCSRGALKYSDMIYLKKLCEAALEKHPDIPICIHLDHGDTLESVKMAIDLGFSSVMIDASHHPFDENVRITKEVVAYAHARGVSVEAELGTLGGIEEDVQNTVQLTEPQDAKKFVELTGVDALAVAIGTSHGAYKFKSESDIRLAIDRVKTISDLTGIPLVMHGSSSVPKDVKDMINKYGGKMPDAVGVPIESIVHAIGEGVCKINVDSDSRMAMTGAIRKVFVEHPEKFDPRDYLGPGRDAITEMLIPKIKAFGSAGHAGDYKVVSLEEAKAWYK
#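 40 nM FBPA preincubated 10 min at RT with compound (up to 57.5 uM final), then substrate plus GAPDH/TPI/NAD/arsenate coupling and diaphorase/resazurin added. Fluorescence read after 20 min at RT, 525/598 nm.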
# RE007 growth inh: less growth of the S. pombe RE007 Vpr strain. S. pombe RE007 Vpr strain, BacTiter-Glo ATP luminescence, 24 h. Potency, µM (doses to about 92.2 µM), inactives show top-dose activity change, negative = less growth, most hits filed as inhibitors. 360,000 tested, 0.21% active; active means well fitted falling curve with a large enough effect; inconclusive means small, poorly fitted or top-dose-only effect; inactive means no such curve, though single readings can be large or run the other way; further: nearly all actives have a fitted effect of over 50% in size
#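 Fission yeast RE007 carrying one integrated HIV-1 vpr copy, seeded at OD 0.01 in PMG+AL medium with 23 nL pinned compound. Grown 24 h at 30 degrees; viability read by BacTiter-Glo luminescence after 5 min.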
# Sm TGR inh: inhibitors of Schistosoma mansoni thioredoxin glutathione reductase; 360,000 tested, 3% active; purified TGR, DTNB reduction, TNB absorbance 405 nm; Potency, µM (top dose mostly 114 µM), for inactives: at the top dose activity change, negative = inhibition, hits mostly inhibitors; further: nearly all actives have a fitted effect of over 60% in size
#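 First, TGR (20 nM dispensed) and NADPH were mixed with compound. Second, a 15 min room-temperature incubation followed. Third, further NADPH and then DTNB were added to start the reaction. Finally, TNB absorbance was monitored kinetically.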
# An asterisk follows results filed as active; ? = inconclusive; . = no result shown; [ ] = another dose, or the depositor's remark. In the library only some 3.4% were active in any assay of this set; here they are far more common. Unless noted, the call rests on the fitted dose curve; in most records, active means well fitted curve in the direction sought with a large enough effect; inconclusive means small, poorly fitted or top-dose-only effect, or another doubt; inactive means no such curve, though single readings can be large; an effect the other way counts as inactive or inconclusive. Unless noted, on the % scale 0 is the no-effect control and ±100 the full control effect; potency means the concentration at half of the fitted maximal effect.
SMILES,AmpC inh no detg,AmpC detergent,Giardia FBPA inh,RE007 growth inh,Sm TGR inh
O=C(c1ccccc1F)N1CCN(CC2CC3C=CC2C3)CC1 (stereo not given),-9.9%,-10.2%,-8.5%,11.7%,0.5%
CC(=O)c1sc2c(c1OC(=O)c1ccc(Cl)cc1Cl)c(=O)n(-c1ccccc1)c(=S)n2-c1ccccc1,0.4%,-4.4%,6.8%,4.1%,1.7%
Cc1cccc(NC(c2ccc(C)s2)c2ccc3ccc(C)nc3c2O)n1 (stereo not given),-23.8%,?,11.2%,?,44.7µM*
COc1ccccc1CNC(=O)CSC(=S)N1CCCC1,-11.9%,-12.0%,.,-5.0%,6.6%
Cc1c(C(=O)c2ccc(F)cc2F)c2ccccn2c1CCc1ccccn1,.,.,.,3.2%,.
NS(=O)(=O)c1ccc(NC(=O)N2c3ccccc3Sc3ccccc32)cc1,35.5µM*,-10.8%,14.0%,-13.4%,-7.4%
CCOC(=O)c1ccc(-n2c(CN3CCN(CC)CC3)nc3ccc([N+](=O)[O-])cc3c2=O)cc1,-26.7%,-1.5%,-17.8%,5.7%,-35.6%
CN1C[C@@H]2[C@@H]3C(=O)N(Cc4ccccc4)C(=O)[C@@H]3[C@](Cc3ccccc3)(C1=O)N2C(=O)c1ccc(Cl)c(Cl)c1,.,.,.,-9.2%,.
COc1ccc(-c2nnc(SCC(=O)Nc3c(C)cccc3C)nc2-c2ccc(OC)cc2)cc1,.,-9.2%,.,.,-2.3%
CN(C)CCNC(=O)c1ccc2c(=O)n(Cc3ccc(Cl)cc3)c(=S)[nH]c2c1,-4.7%,2.8%,18.6%,-6.7%,44.7µM*
COc1ccc(Br)cc1/C=N/N1C(=O)CSC1=S,28.2µM*,?,-9.9%,-7.2%,-35.9%
Cc1ccc(-c2nc3nc(C)cc(N4CCN(c5cccc(C)c5C)CC4)n3n2)cc1,.,7.6%,.,.,56.2µM*
Cc1ccc(CNC(=O)Cn2ccc3ccccc3c2=O)o1,-12.8%,-10.5%,4.3%,6.2%,31.6µM*
Cc1ccccc1-c1nc(CN2CCC(C(=O)N3CCN(c4ccccn4)CC3)CC2)c(C)o1,123.5%,-18.0%,2.6%,-16.9%,-1.3%
Cn1c(=O)c2c(-c3ccccc3)n(-c3cccc(Br)c3)cc2n(C)c1=O,.,.,.,-16.3%,.
N#C/C(=C/c1ccc(Br)o1)C(N)=S,-37.8%,-6.6%,-21.6%,.,3.55µM*
CC(=O)NN1C(=O)c2ccccc2NC1c1ccc([N+](=O)[O-])o1 (stereo not given),-27.4%,-9.1%,-4.2%,-4.1%,39.8µM*
Cc1cnc(C(=O)NC(C)CCc2ccccc2)cn1 (stereo not given),-3.1%,?,5.9%,24.7%,-1.4%
CCOc1cc(CNc2ccc(N3CCCCC3)cc2)cc(Br)c1OCC(=O)NC(C)(C)C,58.5%,1.2%,-7.3%,.,-16.6%
N#Cc1c(NC2CCCCC2)nc(-c2ccco2)c2c1CCCC2,-27.1%,-5.0%,-1.5%,-12.3%,35.5µM*
O=C(CCS(=O)(=O)c1ccccc1)N(Cc1cccnc1)c1nc2ccc(Cl)cc2s1,.,2.8%,.,.,1.12µM*
CC(=O)CSc1ncnc2nc[nH]c12,-5.7%,-1.1%,-21.6%,8.5%,4.1%
Cc1ccccc1CNC(=O)C(=O)Nc1nccs1,-9.1%,-1.9%,-8.0%,-10.0%,2.2%
O=C1CSC(=S)N1/N=C/c1cccnc1,-11.6%,-2.0%,?,-0.8%,6.31µM*
COCCn1c(SCC(=O)NCc2ccco2)nnc1C(C)C,-5.3%,1.4%,6.4%,10.6%,44.7µM*
SMILES,AmpC inh no detg,AmpC detergent,Giardia FBPA inh,RE007 growth inh,Sm TGR inh
Oc1oc(C=Nc2ccc(F)cc2F)c2ccccc12,-27.8%,7.4%,-5.8%,11.5%,50.1µM*
COC(=O)c1ccc(OCC(O)CN2CCOCC2)cc1 (stereo not given),-5.4%,-0.5%,2.8%,-10.5%,3.2%
CC1CCCN(C(=O)c2ccc3c(=O)n(C4CCCC4)c(=S)[nH]c3c2)C1 (stereo not given),-19.6%,-6.6%,?,2.4%,-8.6%
O=C(NC1CC1)C1=C[C@@H](c2coc3ccccc3c2=O)C[C@@H](OCCCCO)O1,46.6%,-1.6%,0.5%,0.9%,44.7µM*
Cc1ccc(-n2c(SCC(=O)Nc3ccc(Cl)cc3)nc(O)cc2=O)cc1,7.08µM*,-5.2%,10.6%,-0.5%,-11.5%
COc1cc(/C=C/[N+](=O)[O-])ccc1O,-43.3%,-0.1%,?,?,35.5µM*
NC1=NC(=O)/C(=C\c2ccc(-c3ccc(Cl)cc3)o2)S1,-54.5%,-13.0%,-7.6%,7.2%,-23.6%
COc1ccc(Cn2nnnc2C(c2ccncc2)N2CCOCC2)cc1 (stereo not given),0.1%,-1.1%,-10.8%,3.6%,25.1µM*
C#CCNC(=O)C1=C[C@@H](c2ccccc2)C[C@@H](OCc2ccc(CO)cc2)O1,2.1%,-1.1%,-18.3%,0.3%,44.7µM*
COC(=O)C1=C(C)N(Cc2ccccc2)C(=O)N[C@H]1c1ccc(Br)cc1,-16.9%,0.0%,2.6%[12.9 µM],5.0%,1.2%
CC1CCN(CCCNC(=O)c2ccc3c(=O)n(Cc4ccc(Cl)cc4)c(=S)[nH]c3c2)CC1,52.1%,1.8%,5.0%,-6.0%,-26.3%
Nc1nc2ccc(Cl)cc2cc1C(=O)NCCc1ccc(O)cc1,.,.,.,-17.6%,.
CCCn1nc(C(=O)NC2CC2)c2ccccc2c1=O,-1.4%,6.8%,.,-5.4%,-8.7%
CCc1cccc(NC(=O)c2sc3nc4n(c(=O)c3c2C)CCC4)c1,97.9%,1.6%,.,15.8%,1.1%
Cc1cc2[nH]c3ccccc3c2cn1,-20.5%,?,1.9%,3.5%,0.0%
COc1ccc(-c2nc(CS(=O)CC(=O)NC3CCCCCC3)c(C)o2)cc1 (stereo not given),70.1%,?,5.0%,4.8%,39.8µM*
COc1ccc(NC(=O)c2ccc3c(c2)C(=O)N(CC2CCCO2)C3=O)c(OC)c1 (stereo not given),20.2%,-8.3%,7.3%,-14.0%,-5.9%
O=C(NCCc1ccccc1)C(c1cccs1)N(C(=O)CCl)c1ccc(Cl)cc1 (stereo not given),1.0%,-5.2%,-0.8%,7.1%,1.12µM*
CCOC(=O)CNC(=O)CSc1nnc(-c2ccccc2)n1Cc1ccco1,-5.9%,-0.3%,-5.2%,7.7%,20µM*
Oc1ccc(N=Cc2cc(Br)c(N3CCOCC3)o2)cc1,-36.0%,-3.7%,?,0.7%,17.8µM*
COc1ccc(C)cc1NC(=O)NC1CCCCCCC1,22.4µM*,3.2%,.,8.3%,9.1%
